Only a selection was taken, and hits are over-represented in it overall.
RE007 growth inh: less growth of the S. pombe RE007 Vpr strain; S. pombe RE007 Vpr strain, BacTiter-Glo ATP luminescence, 24 h; Potency, µM (series often up to 92.2 µM), usual class: inhibitors; 360,000 compounds, 0.21% hits; active = well fitted falling curve with a large enough effect; inconclusive = small, poorly fitted or top-dose-only effect; inactive = no such curve, though single readings can be large or run the other way; also: nearly all actives have a fitted effect of over 50% in size
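Fission yeast strain RE007, carrying one chromosomally integrated HIV-1 vpr copy, was seeded at OD 0.01 in PMG+AL medium with 23 nL pinned compound. After 24 h at 30 °C and 99% humidity, viability was read by BacTiter-Glo luminescence.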
Shiga inhibitor: Shiga toxin inhibition; Vero cells, Shiga toxin protein synthesis inhibition reporter; inhibition, % at 38.7 µM; 290,000 compounds, 9.2% hits; AID 2315; in the data active = inhibition mostly above about 28%, no sharp cut-off; inactive = mostly below about 43%
FBPA Giardia inh: inhibitors of Giardia lamblia fructose-1,6-bisphosphate aldolase. A8B2U2. AID 2451. purified Giardia FBPA. 290,000 compounds, 0.71% hits. Potency, µM (highest dose often 59.6 µM), most hits filed as inhibitors; also: nearly all actives have a fitted effect of over 55% in size
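40 nM FBPA preincubated 10 min at RT with compound (up to 57.5 uM final), then substrate plus GAPDH/TPI/NAD/arsenate coupling and diaphorase/resazurin added. Fluorescence read after 20 min at RT, 525/598 nm.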
LmPK inh: blocks Leishmania mexicana pyruvate kinase activity; Potency, µM (highest dose often 57.5 µM), actives largely listed as inhibitors; Q27686; 290,000 compounds, 0.37% hits; purified LmPK, Kinase-Glo ATP luminescence, 1 h
Target sequence (Q27686 whole entry, looked up): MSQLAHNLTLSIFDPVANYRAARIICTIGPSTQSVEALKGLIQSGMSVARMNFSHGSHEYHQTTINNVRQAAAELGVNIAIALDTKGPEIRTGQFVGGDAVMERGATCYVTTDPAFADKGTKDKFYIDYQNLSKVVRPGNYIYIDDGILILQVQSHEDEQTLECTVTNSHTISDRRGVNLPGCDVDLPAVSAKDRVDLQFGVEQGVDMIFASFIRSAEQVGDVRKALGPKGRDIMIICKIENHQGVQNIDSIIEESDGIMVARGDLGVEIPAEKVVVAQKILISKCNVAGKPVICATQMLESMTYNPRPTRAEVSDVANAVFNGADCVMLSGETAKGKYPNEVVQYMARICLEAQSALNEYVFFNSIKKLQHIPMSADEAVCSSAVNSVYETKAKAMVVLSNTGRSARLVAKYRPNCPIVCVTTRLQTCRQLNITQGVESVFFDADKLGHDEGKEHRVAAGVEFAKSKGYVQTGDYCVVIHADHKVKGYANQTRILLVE
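Kinase-Glo luminescence read after 1 h RT reaction of 0.1 nM LmPK with 0.5 mM PEP and 0.1 mM ADP. Activity scaled between uninhibited and enzyme-free controls.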
Tb PYK inh: inhibitors of Trypanosoma brucei pyruvate kinase. TbPYK enzyme, Kinase-Glo Plus ATP luminescence, 45 min. Q57TT1. Potency, µM (highest dose often 76.8 µM), most hits filed as inhibitors. 410,000 compounds, 0.12% hits; also: nearly all actives have a fitted effect of over 50% in size
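In this concentration-response screen, enzyme-free wells defined baseline while DMSO plates tracked drift. Each reaction combined TbPYK, substrate, compound and 130 uM ADP for 45 min at room temperature. Kinase-Glo Plus luminescence gave the signal.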
CHX counter: affects cycloheximide protein synthesis inhibition readout, counter-screen; max response, %; cell reporter, cycloheximide protein synthesis inhibition counterscreen; 300,000 compounds, 12% hits; in the data active = max response mostly above about 13%, no sharp cut-off; inactive = mostly below about 14%; also: read at 38.3 µM for the half of the compounds with a filed dose
A number is an active result; i = inactive; ? = inconclusive; nt = no result shown; [ ] = remark or other dose. Unless noted, calls follow the shape of the dose curve; as a rule, active = well fitted curve in the direction sought with a large enough effect; inconclusive = small, poorly fitted or top-dose-only effect, or another doubt; inactive = no such curve, though single readings can be large; an effect the other way counts as inactive or inconclusive.

SMILES	RE007 growth inh	Shiga inhibitor	FBPA Giardia inh	LmPK inh	Tb PYK inh	CHX counter
Cc1ccc(-c2cc(C(=O)NCc3ccccn3)c3ccccc3n2)cc1C	?	65.8	i	i	?	30.8
CC(C)CC(NC(=O)c1ccc(Cl)cc1Cl)C(=O)O (configuration not stated)	i	i	i	i	i	i
COCCN(C(=O)c1ccc2c(c1)S(=O)(=O)N=C1CCCCCN12)c1c(N)n(CC(C)C)c(=O)[nH]c1=O	i	nt	nt	nt	i	nt
O=C(Cc1ccccc1[N+](=O)[O-])c1ccc2c(c1)OCO2	i	nt	nt	nt	i	nt
CCCCCCCCCCCCCCCCN	nt	nt	nt	nt	i	nt
C/C(=N\NC(=O)c1nn(C)cc1Br)c1cccc(NC(=O)c2ccncc2)c1	nt	84	i	i	i	50
C/C(CC(=O)NC1CCCCCC1)=N\NC(=O)c1cnccn1	i	45.7	i	i	i	25.6
CCN(CC(=O)NCc1cccs1)C(=O)c1ccc(NS(=O)(=O)c2ccc(F)cc2)cc1	i	nt	nt	nt	i	nt
O=C(CSc1cn(CCNC(=O)c2cccc(C(F)(F)F)c2)c2ccccc12)Nc1ccc2c(c1)OCCO2	nt	nt	nt	nt	i	nt
CC1Cc2ccccc2N1C(=O)COC(=O)c1ccc(Cl)c(S(=O)(=O)N2CCOCC2)c1 (configuration not stated)	i	nt	nt	nt	i	nt
O=C(O)/C(=N/NC(=O)c1ccc(Cl)cc1)c1ccccc1	i	i	i	i	i	23
NNc1nc2c(Cl)c(Cl)ccc2s1	?	30.3	i	i	i	25.1
CCCNC(=O)c1ccccc1NC(=O)C1COc2ccccc2O1 (configuration not stated)	i	i	i	i	i	i
N#CC1=C(C=Nc2ccccc2O)CCC1	i	i	?	i	i	i
COc1ccc2nc(SCC(=O)N3CCNC3=O)[nH]c2c1	i	79	i	i	i	48
O=C(Cn1cc(S(=O)(=O)Cc2ccc(F)cc2)c2ccccc21)NCc1ccccc1	nt	nt	nt	nt	i[15.4 µM]	nt
CC(=O)C(C)Oc1ccc(Cc2ncc(C(F)(F)F)cc2Cl)cc1 (configuration not stated)	i	i	i	i	i	i
CCOC(=O)CC(S(=O)(=O)c1ccccc1)S(=O)(=O)c1ccccc1	2µM	nt	nt	nt	i	nt
CC1(C)CN=C(N(Cc2ccccc2)C(=O)Nc2ccccc2)S1	i	76	i	i	i	65
O=C(N/N=C/c1cccc(O)c1)c1csc2ccccc12	i	87.1	i	i	i	48.7
Cc1ccc(C(=O)OCC(=O)Nc2ccc(C(N)=O)cc2)s1	i	nt	nt	nt	i	nt
O=C(Cc1cccs1)NCc1cccc(Br)c1	i	66	?	i	i	29
COc1cccc(/C=N/Nc2nn3cnnc3c3ccccc23)c1	i	i	i	25µM	i	i
Cn1c(COc2ccccc2Br)nc2ccccc21	i	56	i	i	i	44
Oc1ccccc1/C=N/NC1=NCCCCC1	i	95	i	i	i	34
SMILES	RE007 growth inh	Shiga inhibitor	FBPA Giardia inh	LmPK inh	Tb PYK inh	CHX counter
CCCOC(=O)c1ccc(NC(=O)c2ccccc2OC)cc1	i	86	i	i	i	26
O=C(CSc1nc(-c2ccccc2)cc(=O)[nH]1)N1CCc2ccccc21	i	i	i	i	?	i
CC(=O)N1CCCc2cc(S(=O)(=O)N3CCN(c4ccc(F)cc4)CC3)ccc21	nt	nt	nt	nt	i	nt
Cc1ccc(O)c(NC(=O)c2cccc(NC(=O)c3ccco3)c2)c1	i	57.9	i	i	i	29.6
CC1CCCC(C)N1C(=O)COc1ccc([N+](=O)[O-])cc1Cl (configuration not stated)	i	i	i	i	i	i
CCCCc1nnc(NC(=O)CN2C(=O)NC3(CCCCC3)C2=O)s1	i	i	i	i	i	i
CCCCCCC(O)C/C=C\CCCCCCCC(=O)O (configuration not stated)	nt	nt	nt	nt	i	nt
O=C(CSc1nc2ccccc2s1)N/N=C/c1ccco1	i	i	i	i	i	14
Cc1ccc(SC[C@H](c2ccccc2)N2CCN(CCc3ccccc3)CCC2=O)cc1	i	59	i	i	i	33
O=C(Oc1ccc(F)cc1C(=O)/C=C/c1cccs1)c1cccc([N+](=O)[O-])c1	i	49	i	i	i	i
O=C1C(=O)N(Cc2cccs2)c2ccccc21	i	i	i	i	i	i
Cc1ccc(N/C=C(/C#N)c2ccsc2)cc1C	i	87	i	i	i	42
Clc1ccc(-c2cn3cc(Br)ccc3n2)cc1Cl	i	103	i	i	i	51
CC(=O)c1c(C)[nH]c(C(=O)CN2CCN(S(=O)(=O)c3ccccc3F)CC2)c1C	i	nt	nt	nt	i	nt
COc1ccc(Cl)cc1N(CC(=O)N1CCCCCC1)S(C)(=O)=O	i	i	i	i	i	i
O=C(NC(=S)NCc1ccncc1)c1ccccc1	i	i	i	i	i	i
O=C(COC(=O)c1ccc(Cl)c(S(=O)(=O)N2CCCCCC2)c1)Nc1ccccc1	i	56	i	i	i	35
COc1ccc(NC(=O)c2ccc(-c3csc(C)n3)cc2)cc1	i	78.5	i	i	i	35.8
O=C1NC(c2cccc(OCc3ccccc3)c2)Nc2ccccc21 (configuration not stated)	i	nt	nt	nt	i	nt
Cc1ccc(NC(=O)COC(=O)C2CC2)c(Br)c1	i	62	i	i	i	40
Cc1ccc2nc(-c3ccc(N4C(=O)CC(N5CCN(CCO)CC5)C4=O)cc3)sc2c1 (configuration not stated)	32µM	68	i	i	i	37
CCCCC#Cc1ccccc1CC(=O)Nc1ccccc1	i	i	i	i	i	i
CC(C)(C)c1ccc(C(=O)NCCc2ccccc2)cc1	i	53	i	i	i	46
C/C(N)=C(/C#N)C(=O)CSc1nnc(Nc2ccccc2C)s1	i	51	i	i	i	46
Clc1ccc(OCc2nc(-c3ccncc3)no2)cc1	i	i	i	i	i	31
SMILES	RE007 growth inh	Shiga inhibitor	FBPA Giardia inh	LmPK inh	Tb PYK inh	CHX counter
CC(=O)Nc1ccccc1C(=O)OCc1ccc(C(=O)c2ccccc2)cc1	i	i	nt	i	i	24
CCCCN1C(=O)C(C#N)CC2=C1CC(C)(C)CC2=O (configuration not stated)	i	nt	nt	nt	i	nt
COc1ccc(CCN2CC(C(=O)N(C)Cc3ccccc3OC)CCC2=O)cc1 (configuration not stated)	i	i	?	i	i	i
CCN(CC)c1ccc(/C=N\NC(N)=O)cc1	i	i	i	i	i	i
O=C(NC1CCCCCC1)C(=S)NCc1ccccc1	i	62	i	i	i	39
CCN(CC)C(=O)c1sc(NC(=O)c2ccc3c(c2)OCO3)c(C(N)=O)c1C	i	i	nt	i	i	42.3
CN(C)C(=O)Oc1ccc2ccccc2c1Cl	i	i	i	i	i	30
